Measured values: PubChem BioAssay AID463173 (ICCB-Longwood Screening Facility, Harvard Medical School, 2010)
Out of some 52,000 compounds screened, about 4,300 (8.3%) were called active. The sample holds actives, similar compounds and a random draw of the others, so the mix is not that of the screen. Rule as the data show it: active = survival mostly below about 52% (no sharp cut-off); inactive = mostly above about 56%.

test system: DeltatarO mutant; assay: growth inhibition of S. aureus wild type versus tarO mutant, primary screen, teichoic acid synthesis inhibitors, RN4220, OD600 (AID 463173); settings: OD600, 18 h, active compounds read low, screened at 18.75 µg/mL (by protocol)

| Structure (SMILES) | survival |
| --- | --- |
| CCOc1ccc(N2CC(NC(=O)Cc3ccccc3)CC2=O)cc1 (stereo not given) | 135% (inactive) |
| COc1ccc(S(=O)(=O)N2CCC(Oc3ccc(-n4cnnn4)cc3)CC2)cc1 | 90% (inactive) |
| Cc1cccc(NC(=O)c2ccc(N(Cc3ccccc3)S(C)(=O)=O)cc2)c1 | 48% (active) |
| COc1ccc(NC(=O)c2sc3nc4c(cc3c2N)CN(Cc2ccccc2)CC4)cc1 | 96% (inactive) |
| CCCCOc1cccc(C(=O)N(Cc2sccc2C)C2CCS(=O)(=O)C2)c1 (stereo not given) | 73% (inactive) |
| CCOc1ccc(OCC)c(NC(=O)C2CCCN(S(=O)(=O)c3cc(Br)cc4c3N(C(=O)CC)CC4)C2)c1 (stereo not given) | 100% (inactive) |
| c1ccc(N2CCN(Cc3cccn3-c3nnc(N4CCN(C5CCCCC5)CC4)s3)CC2)cc1 | 76% (inactive) |
| CCc1ccc(NC(=O)Cn2ccn(-c3ccc(C)c(C)c3)c(=O)c2=O)cc1 | 104% (inactive) |
| CCOC(=O)c1ccccc1NC(=O)c1ccc2c(Cl)c3c(nc2c1)CCC3 | 96% (inactive) |
| CSc1ccc(CNC(=O)c2cc3cc(S(=O)(=O)N4CCCCC4)ccc3n2C)cc1 | 95% (inactive) |
| COc1ccc(CNC(=O)CN2C(=O)COc3ccc(S(=O)(=O)N4CCOCC4)cc32)cc1 | 75% (inactive) |
| Cc1cccc(Nc2nn3c(=O)c4cc5c(cc4nc3s2)OCO5)c1 | 116% (inactive) |
| C=CCN(CC=C)C(=O)COc1ccc(Cl)cc1Cl | 73% (inactive) |
| Cc1ccc(NC(=O)CC(c2ccc(F)cc2)N2Cc3ccccc3C2=O)cc1C (stereo not given) | 74% (inactive) |
| CCC(C)NC(=O)Cn1ccc2cc(S(=O)(=O)N3CCCCCC3)ccc21 (stereo not given) | 118% (inactive) |
| CCn1c(-c2ccc(S(=O)(=O)N3CCOCC3)cc2)csc1=Nc1ccc(C)c(Cl)c1 | 73% (inactive) |
| COc1ccc2oc(=O)c(C(=O)N3CCC(C(N)=O)CC3)cc2c1 | 79% (inactive) |
| CCc1ccccc1NC(=O)c1ccc2c(c1)N(Cc1cc(C)ccc1C)C(=O)c1ccccc1S2(=O)=O | 84% (inactive) |
| CC(C)CC(C(=O)NCc1ccc(F)cc1)N1Cc2ccccc2C1=O (stereo not given) | 88% (inactive) |
| CCOC(=O)Cc1ccc(NC(=O)NCc2cccn2Cc2ccccc2)cc1 | -4% (active) |
| CCC(CC)C(=O)Nc1cc(-c2nc3cccnc3s2)ccc1C | 57% (active) |
| CCOc1ccc(NC(=O)Cn2cc(C(=O)c3ccccc3)c(=O)c3cc4c(cc32)OCCO4)cc1 | 73% (inactive) |

| Structure (SMILES) | survival |
| --- | --- |
| COc1ccc(S(=O)(=O)n2nc(-c3ccco3)nc2NCc2ccc(OC)c(OC)c2)cc1 | 55% (inactive) |
| COc1ccc(CNCCSc2nnnn2-c2ccccc2)c(OC)c1 | 49% (inactive) |
| COc1ccccc1CNc1ccc(-c2nc(-c3ccccc3C)no2)cc1[N+](=O)[O-] | 91% (inactive) |
| CCCSc1nc2sc3c(c2c(=O)n1-c1ccc(C)c(Cl)c1)CCN(C(C)=O)C3 | 81% (inactive) |
| Cc1cccc(NC(=O)CSc2nc3ccccc3nc2N2CCCCC2)c1C | 75% (inactive) |
| COc1cc(C)c(S(=O)(=O)N2CCCC(C)C2)cc1C (stereo not given) | 81% (inactive) |
| CCn1cc(C(=O)OCC(=O)Nc2cc(Cl)ccc2C)c(=O)c2ccc(C)nc21 | 74% (inactive) |
| CCOC(=O)c1ccc(N2C(=O)c3n[nH]c(-c4ccco4)c3C2c2ccc(C)cc2)cc1 (stereo not given) | 69% (inactive) |
| COc1cccc(-n2c(C)nc3c(cnn3-c3ccc(C)c(C)c3)c2=O)c1 | 50% (active) |
| O=C(O)CSCCn1cccn1 | 93% (inactive) |
| CCOc1ccc(N2CC(c3nc4ccccc4n3CCOc3ccc(CC)cc3)CC2=O)cc1 (stereo not given) | 55% (active) |
| CCOc1ccc(NC(=O)c2cc3c(n(-c4ccc(OC)cc4)c2=O)CC(C)(C)CC3=O)cc1 | 60% (inactive) |
| CCN1c2ccccc2-n2cccc2C12CCN(C(=O)Nc1ccccc1Br)CC2 | 91% (inactive) |
| Cn1cnc(S(=O)(=O)N2CCCC(C(=O)NCc3ccc(F)cc3)C2)c1 (stereo not given) | 55% (inactive) |
| Cc1ccc2c(c1)N(C(=O)Nc1cccc3c1CCCC3)CC(C)O2 (stereo not given) | 56% (inactive) |
| COc1cc(OC)cc(C(=O)Nc2ccc(S(=O)(=O)Nc3ncccn3)cc2)c1 | 82% (inactive) |
| Cc1ccc(S(=O)(=O)CCC(=O)N2CCN(c3nc4c(C)c(C)ccc4s3)CC2)cc1 | 92% (inactive) |
| COc1ccc(CC(=O)Nc2nc3c(s2)CC(C(C)(C)C)CC3)cc1 (stereo not given) | 29% (active) |
| CCSc1ncc(Cl)c(C(=O)N(Cc2ccc(C(C)(C)C)cc2)C2CCS(=O)(=O)C2)n1 (stereo not given) | 42% (active) |
| Cc1ccccc1-c1nc2cc(NC(=O)COc3ccc(F)cc3)ccc2o1 | 56% (inactive) |
| CCc1ccccc1NC(=O)c1cc(S(=O)(=O)NCCc2ccc(OC)c(OC)c2)ccc1F | 8% (active) |
| Fc1ccccc1N1CCN(c2ncc3c(n2)CCN(Cc2ccc(Br)s2)C3)CC1 | 66% (inactive) |

| Structure (SMILES) | survival |
| --- | --- |
| Cc1cccc(NC(=O)c2cc3c(=O)n(Cc4ccco4)ccc3nc2C)c1 | 87% (inactive) |
| Cc1cccc(N2CCN(c3nc4ccc(C(=O)c5ccccc5)cc4n4cnnc34)CC2C)c1 (stereo not given) | 76% (inactive) |
| CCCN(CCC)CCNC(=O)c1sc2nc3n(c(=O)c2c1C)CCCCC3 | 62% (active) |
| O=C(NC1CCCCC1)c1ccc(CSc2nc3cccnc3n2Cc2ccc(F)cc2)cc1 | 25% (active) |
| c1ccc(CN2CCN(c3ncnc4c3cnn4-c3ccccc3)CC2)cc1 | 69% (inactive) |
| CC1CCCCN1C(=O)CSc1c2c(nc3cc(Cl)ccc13)CCCC2 (stereo not given) | -6% (active) |
| O=C(CN1C(=O)COc2ccc(S(=O)(=O)Nc3ccccc3)cc21)NCc1ccccc1Cl | 102% (inactive) |
| CCOC(=O)c1c(-c2ccccc2)csc1NC(=O)c1cc(-c2cccc(OC)c2)on1 | 43% (active) |
| Cc1ccc(CSc2nc3ccncc3n2Cc2nc(-c3ccc(Cl)cc3)oc2C)cc1 | 63% (inactive) |
| O=C(NCCc1ccccc1)c1cnc2sc(N3CCOCC3)nn2c1=O | 100% (inactive) |
| Cc1cc(C)cc(NC(c2nnc(-c3cccc(F)c3)o2)c2ccc(F)cc2Cl)c1 (stereo not given) | 48% (inactive) |
| Cc1cc(C)c(NC(=O)CCS(=O)(=O)c2cc3c(cc2Cl)NC(=O)CO3)c(C)c1 | 80% (inactive) |
| O=[N+]([O-])c1cc(-c2nc(-c3ccccc3)no2)ccc1NCc1cccnc1 | 47% (active) |
| CCCNC(=O)N1CCc2cc(OC)c(OC)cc2C1c1cc2cc3c(cc2[nH]c1=O)OCO3 (stereo not given) | 91% (inactive) |
| COc1cccc2cc(-c3nc(-c4cccs4)no3)c(=O)oc12 | 67% (inactive) |
| Cc1ccc(CCNC(=O)CCSCc2ccccc2F)cc1 | -4% (active) |
| Cn1nc(-c2ccc(OCC(=O)Nc3ccccc3)cc2)c2ccccc2c1=O | 47% (inactive) |
| CC(=O)N1c2ccccc2C(=O)C1N1CCN(c2ccccc2)CC1 (stereo not given) | 85% (inactive) |
| CCN(c1ccccc1)c1nnc(NC(=O)Nc2cccc(C(F)(F)F)c2)s1 | 88% (inactive) |
| O=C(CCS(=O)(=O)c1nc(-c2ccc3c(c2)OCO3)cc(C(F)(F)F)n1)Nc1ccc(Br)cc1 | 94% (inactive) |
| COC(=O)c1ccc(C(=O)OC)c(NC(=O)c2c(-c3ccccc3)c(-c3ccccc3)nn(C)c2=O)c1 | 60% (inactive) |
